Tests used:
[1] = biological target: T1, Aspartate--tRNA(Asp/Asn) ligase (Mycobacterium tuberculosis (strain ATCC 25618 / H37Rv)) (UniProt P9WFW3); assay: Assay for Asp RNA synthetase-1 from Mycobacterium tuberculosis; format: functional; set-up: scale not given: direction of the effect not stated beside the values; conditions: 30 µM; also: in the data most compounds retested in dose-response had high values
T1 sequence (whole entry): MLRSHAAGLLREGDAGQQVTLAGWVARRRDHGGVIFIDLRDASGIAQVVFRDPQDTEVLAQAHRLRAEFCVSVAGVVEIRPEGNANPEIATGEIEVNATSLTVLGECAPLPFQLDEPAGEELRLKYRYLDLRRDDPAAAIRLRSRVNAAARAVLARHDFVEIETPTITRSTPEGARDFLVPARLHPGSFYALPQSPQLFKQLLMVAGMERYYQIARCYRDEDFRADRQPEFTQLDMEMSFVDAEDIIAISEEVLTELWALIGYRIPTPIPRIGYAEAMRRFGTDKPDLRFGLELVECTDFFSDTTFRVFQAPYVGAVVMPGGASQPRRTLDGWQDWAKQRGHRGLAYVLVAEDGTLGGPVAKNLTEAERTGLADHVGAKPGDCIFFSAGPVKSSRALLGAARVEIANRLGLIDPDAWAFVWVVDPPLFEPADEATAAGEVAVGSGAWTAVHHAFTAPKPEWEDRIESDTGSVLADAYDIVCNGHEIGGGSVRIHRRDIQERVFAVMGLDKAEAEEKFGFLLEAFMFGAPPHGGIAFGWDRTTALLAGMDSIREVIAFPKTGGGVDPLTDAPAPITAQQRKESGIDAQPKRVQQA

[2] = biological target: Shiga toxin 2 (Escherichia coli O157:H7) (UniProt P09385+P09386); assay: E. coli 0.157:H7 Shiga Toxin SOP - stx2 screening assay; format: functional; set-up: scale not given: direction of the effect not stated beside the values; conditions: 30 µM

SMILES | Percent Effect [1] [%] | Percent Effect [2] [%]
CCOc1c(Cl)cccc1NCc1cc(C)on1 | -1.21 | -64.7
COCC(c1cccc(C(F)(F)F)c1)N(C)C(=O)c1ccncc1 (stereo not drawn) | -1.77 | -15.3
CCOC(=O)c1sc2ccsc2c1CNC(=O)CC | 1.08 | -9.72
Cc1ccc(CNC2CCN(CCc3ccncc3)CC2)cc1C | -5.11 | -49.6
CCCc1n[nH]c(C2CN(CCn3cccn3)CCO2)n1 (stereo not drawn) | 3.43 | 6.67
Cc1ccc(C)c(-n2ccc3nc(N4CCCC4)ncc3c2=O)c1 | -4.04 | -36.3
O=C(Nc1ccccc1OC(F)F)C1=NN(c2ccccc2)C(=O)CN1 | 9.31 | -3.57
O=C(NCCN1CCCCC1)c1scnc1Cl | -1.07 | 30.3
Cc1ccc([C@@H]2CN(C(=O)c3ccc[nH]3)C[C@H]2NC(=O)C2CC2)cc1 | -1.93 | 3.8
Cn1cc(C(=O)NCC2CCN(C(=O)NCC(F)(F)F)CC2)cn1 | 2.43 | -39.4
Cc1nc(C2CCCN2Cc2nc(C)c(C)o2)no1 (stereo not drawn) | -0.728 | 7.48
CCS(=O)(=O)N1C[C@H]2CN(Cc3cccnc3)C(=O)[C@H]2C1 | 3.48 | -32.6
COCC1COCCC12CCN(C(=O)CCc1ccccc1)CC2 (stereo not drawn) | 3.96 | -14.9
CC(C)S(=O)(=O)NCC1CCCN(C(=O)c2cccnc2)C1 (stereo not drawn) | -0.834 | -4.9
Oc1ccc(N2CCN(Cc3cc4c(cc3Br)OCCO4)CC2)cc1 | 4.07 | 6.03
CCc1nc(CC(=O)N2CCn3c(nnc3C(C)C)C2)cs1 | -0.367 | -14.7
Cc1nc(O)c2nnn(C[C@H]3CCCN3C(=O)CCC3CCCC3)c2n1 | 2.01 | 13
N#Cc1ccc(CNCC2CCN(CCO)CC2)cc1 | 5.92 | -29.9
CCCN1C(=O)CC(N2CCN(c3ccc(F)cc3)CC2)C1=O (stereo not drawn) | 5.99 | -15.7
Cc1cnn(CC2CN(CC(=O)Nc3sccc3C#N)CCO2)c1 (stereo not drawn) | -2.83 | 27.5
Cc1noc(CN2Cc3ccccc3CC2c2nnc(C)o2)n1 (stereo not drawn) | -2.54 | -7.76
Cn1ccc(C(=O)N2CCC(Cc3cccc4cccnc34)C2)n1 (stereo not drawn) | -7.19 | 15.7
Cc1cc(C)n(CCCNC(=O)[C@@H](C)NC(=O)OC(C)(C)C)n1 | 2.46 | 12.1
CC(C)CN1CCN(C(=O)NCc2cccnc2-n2cccn2)CC1 | -1.98 | -22.5
COCCN1C[C@@H]2CCCO[C@@H]2[C@H](N(C)Cc2ccco2)C1 | 0.0735 | -6.84

SMILES | Percent Effect [1] [%] | Percent Effect [2] [%]
O=C(Cn1nc2c(cc1=O)CCCC2)N[C@@H](C(=O)O)c1ccccc1 | -1.42 | -35.6
COCc1nc(C(=O)N2CCCC(n3cccn3)C2)cs1 (stereo not drawn) | -1.71 | -22.6
Cc1nn(C)c(N(C)C)c1CNC1CCOc2c(F)cccc21 (stereo not drawn) | -0.433 | 30.8
c1ccc(C[C@H]2CN(Cc3nccs3)CC[C@H]2OCC2CC2)cc1 | 3.93 | 16
Cc1ccc(S(=O)(=O)NC(=O)c2cccc3c2OCCO3)c(C)c1 | -3.08 | -9.09
Cn1cc(C(=O)NC[C@@H]2OC[C@H]3CN(S(C)(=O)=O)CC[C@H]32)cn1 | 0.41 | -26.8
Cc1nc(N2CCN(C)CC2)ncc1C(=O)N1CC(C)(C)C(C)(O)C1 (stereo not drawn) | 3.48 | -28.2
Cc1cccnc1NC(=O)NCc1ccc(N2CCNC(=O)C2)cc1 | 5.31 | -63.3
COc1ccccc1CC1CCCN(CC(N)=O)C1 (stereo not drawn) | -3.29 | 28.2
Cc1nc(C)c(C(=O)N2CCC(Nc3cccnc3)CC2)s1 | 16.8 | -45.8
CCc1ccc(S(=O)(=O)N2CCC3(CC(C(=O)NC)=NO3)C2)cc1 (stereo not drawn) | -3.62 | -7.42
O=C(c1ccsc1)N1CCOC2(CCN(Cc3cccnc3)CC2)C1 | 0.932 | -9.41
CCc1csc(C2CCCN(C(=O)c3cnn(CC)c3)C2)n1 (stereo not drawn) | 0.0599 | -7.95
CCn1ccnc1CN1CCN(CCOc2ccccc2OC)CC1 | -3.95 | -17.6
Cc1noc([C@@H]2CC[C@@H]3[C@@H](CCN3S(=O)(=O)C3CC3)O2)n1 | 0.155 | -17.9
CS(=O)(=O)NCCCN1CCCCC1c1cc2ccccc2[nH]1 (stereo not drawn) | -1.17 | -11.8
O=C(c1ccncc1)N1CCCn2c(CN3CCCCC3)nnc2C1 | -3.93 | -4.1
Cc1nc(CN2CCC(N(C)Cc3noc(C(C)C)n3)C2)cs1 (stereo not drawn) | 8.39 | -23.4
Cc1ccc(CN(C)C(=O)CN2CCCC2Cn2cccn2)o1 (stereo not drawn) | -1.15 | -15.7
O=C(c1cc2c(s1)CCC2)N1CCCCC1Cn1cccn1 (stereo not drawn) | 1.25 | 11.1
Cn1c(C2CC2)nc2c1CCN(CC(=O)Nc1nncs1)C2 | 7.07 | -9.76
CC(C)OCCN1CCN(C(=O)c2cccc(CC#N)c2)CC1 | 2.85 | -12.3
Cc1cc(C(=O)N2CCc3ncc(CN4CCOCC4)n3CC2)no1 | -4.02 | -7.88
Cc1nc(C)c(C(=O)OCCNc2ncccc2C#N)s1 | 1.71 | -15.1
Cc1cc(N2CCN(Cc3ccccc3)CC(O)C2)cc(C)n1 (stereo not drawn) | -5.25 | -16.3

SMILES | Percent Effect [1] [%] | Percent Effect [2] [%]
COCCN1C(=O)C[C@@H]2[C@H]1CCN2C(=O)COc1ccccc1 | -2.36 | -1.37
CS(=O)(=O)N1CCC(C(=O)NC(Cc2ccsc2)c2ccccn2)CC1 (stereo not drawn) | -1.32 | 14.7
CC(C)c1nn(C)c(N(C)C)c1CNCCC(=O)NC1CCCC1 | -3.2 | -5.9
O=C(NC1CC1)[C@H]1C[C@H]2OCC[C@H]2N(CC2CCOCC2)C1 | 4.28 | -17.4
COc1ncccc1NC(=O)NC1CCOc2ccccc21 (stereo not drawn) | -3.76 | -5.5
COCC(O)CNC(=O)c1cnc(-c2ccccc2)nc1O (stereo not drawn) | 2.15 | -7.39
COc1cc(CNCc2ccnc(N3CCOCC3)c2)cc(Cl)c1OC | 6.73 | 24.1
CN(C)C(=O)N1CCN(Cc2cnn(C)c2)CC2(CNC(=O)C2)C1 (stereo not drawn) | 2.15 | -5.82
CC(C)c1n[nH]c(C(=O)Nc2ccncc2)c1Br | -4.8 | 4.1
CCC(=O)N1CCC2(COCc3c(C)nc(N(C)C)nc32)C1 (stereo not drawn) | 6.18 | -30.5
COc1cccc(OCC2CCCN(C(=O)c3cnc(C)nc3O)C2)c1 (stereo not drawn) | -0.346 | 2.77
CCN1CCC(CNC(=O)C2(c3cccc(C)c3)CC2)C1 (stereo not drawn) | 2.87 | 1.34
O=C(c1cccn1Cc1cccs1)N1CCN(C(=O)C2CC2)CC1 | 4.89 | -4.84
Cc1cn2nc(N3CCCN(Cc4noc(C)n4)CC3)sc2n1 | -1.65 | 0.184
Cn1nc2c(cc1=O)CN(Cc1nnc(C3CC3)o1)CC2 | 47.1 | -53.6
CN(Cc1nc(-c2ccco2)no1)C1CCCN(c2cccnn2)C1 (stereo not drawn) | -3.2 | -26.8
CNC(=O)[C@H]1CO[C@H]2CCN(Cc3ccc4ccccc4n3)C[C@H]2C1 | 2.46 | -3.36
CN(C(=O)c1cccc2[nH]ncc12)C1CCN(c2ccccn2)CC1 | 4.76 | 24.8
CN1CCOC(CNC(=O)CCCOCCc2ccccc2)C1 (stereo not drawn) | -3.72 | 1.69
NC(=O)C1CCN(C(=O)Cn2nc(-c3ccccc3)oc2=O)C1 (stereo not drawn) | 7.46 | -67.9
Cc1c(F)cc(C(=O)O)cc1S(=O)(=O)Nc1cccc(C(F)F)c1 | -0.0333 | 12.3
O=C(c1cccnc1)N1CC[C@H](OCC2CC2)[C@@H]1Cc1cccnc1 | 3.76 | -13.7
CN1CCN(C(=O)c2ccc(=O)n(C)c2)c2ccccc21 | -7.61 | -16.6
Cc1cc(C2CCCN(C(=O)c3c(C)noc3C)C2)n[nH]1 (stereo not drawn) | -1.62 | 8.79
